According to PubChem BioAssay:

test: anti-His antibody binders, primary screen, artefact control for SMM control protein annotation, biochemical, small-molecule microarray, 635 nm fluorescence (AID 1128); conditions: anti-His Alexa647 antibody binding, higher = more signal;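 also: score merges feature fluorescence with signal-to-noise for each printed compound spot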

Going from `C=C(COC)/C(=C/C[C@@H](OC(C)=O)c1cccc(OCCO)c1)c1cc(C(=O)OC)ccc1OC` to `C=CCNC(=O)[C@H]1[C@@H]2C(=O)O[C@@H](c3ccccc3)[C@@H](c3ccccc3)N2[C@@H](c2ccccc2OCCO)[C@]12C(=O)N(C(=O)OCCOC)c1ccc(C#CCC(C(=O)OC)C(=O)OC)cc12`, the composite z-score rises from -1.25 to 2.1.

Going from `CC(C)(C)OC(=O)CC[C@]1(C(=O)NCCN2CCOCC2)N=C(c2ccc(OCCCO)cc2)O[C@H]1c1ccccc1CN=[N+]=[N-]` to `COc1ccc([Si](C)(C)[C@H]2[C@H](CC(=O)N3Cc4ccccc4C[C@H]3CO)O[C@@]3(C(=O)N(Cc4cccc(N5CCOC5=O)c4)c4ccccc43)[C@@H]2C)cc1`, the composite z-score falls from 2.63 to 1.42.

Going from `CC(=O)NCCCC[C@@H]1NC(=O)[C@@H]2C[C@H](C(=O)NCCCCCCN(C)C)[C@H](c3ccc(O)cc3)N2C1=O` to `CC(C)CN1C(=O)[C@@]2(Cc3ccccc31)c1ccccc1C(=O)N(C1CCCCC1)[C@H]2c1ccc(CO)cc1`, the composite z-score falls from 2.82 to -1.34.

Compared with `Cc1ccc(S[C@]2(C(=O)O)CC(=O)N(Cc3ccccc3)[C@@H]2c2ccc(CO)cc2)cc1`, `O=C1c2ccccc2[C@](Cc2ccccc2I)(C(=O)NCC(F)(F)F)[C@H](c2ccc(CO)cc2)N1Cc1ccccc1C(F)(F)F` is higher in composite z-score: -0.846 for the first, 0.722 for the second.

Going from `O=C1OCCC=C[C@H]2OC34C=CCN(Cc5ccccc5)C(=O)[C@H]3N(CCO)C(=O)[C@@H]4C12` (stereo not given in full) to `CC(C)N1CC=CC23O[C@@H]4/C=C\CCCOC(=O)C4[C@H]2C(=O)N(CCO)[C@@H]3C1=O` (stereo not given in full), the composite z-score rises from -0.954 to -0.548.
